Results filed as inconclusive are left out. Where a call stands in place of a potency, no number is given. Activity calls are given as the source filed them. Calls come from the whole dose curve; as a rule, active = well fitted inhibition curve with a large enough effect; inconclusive = small, poorly fitted or top-dose-only effect; inactive = flat fitted curve, though single readings scatter.
Assays:
Assay in all cases: qHTS profiling for inhibitors of Plasmodium falciparum proliferation (AID 504749); note: nearly all actives have a fitted effect of over 60% in size
Conditions in all cases: P. falciparum in erythrocytes, SYBR Green DNA, 72 h; series mostly up to 28.7 µM
[1] = test system: 7G8
How it was run: (§1)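 In a 72 h erythrocytic culture (37 C, humidified, 5% CO2) at 2.5% hematocrit and 0.3% starting parasitemia, compounds were tested; SYBR Green I in detergent lysis buffer stained parasite DNA overnight.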

[2] = test system: AA1029
How it was run: as §1

[3] = test system: C2A
How it was run: as §1

[4] = test system: CP211
How it was run: as §1

[5] = test system: CP217
How it was run: as §1

[6] = test system: CP237
How it was run: as §1

[7] = test system: CP238
How it was run: as §1

[8] = test system: CP250
How it was run: as §1

[9] = test system: CP252
How it was run: as §1

[10] = test system: CP256
How it was run: as §1

[11] = test system: CP265
How it was run: as §1

[12] = test system: CP329
How it was run: as §1

[13] = test system: ECU
How it was run: as §1

[14] = test system: ICS
How it was run: as §1

[15] = test system: N140
How it was run: as §1

[16] = test system: P93_24
How it was run: as §1

[17] = test system: PC15
How it was run: as §1

[18] = test system: PC26
How it was run: as §1

[19] = test system: SC27B
How it was run: as §1

[20] = test system: TAB165
How it was run: as §1
Potency is the fitted concentration of half-maximal effect.

Question: With `CC(C)(C)c1ccc(CN2CCN([C@H](c3ccccc3)c3ccc(Cl)cc3)CC2)cc1` as the compound, how does the Potency [1] read?
Answer: 3.55 µM (active)

Question: And the Potency [2]?
Answer: 8.91 µM (active)

Question: And the Potency [3]?
Answer: 10 µM (active)

Question: What about the Potency [4] of the same compound?
Answer: inactive

Question: What about the Potency [5] of the same compound?
Answer: 8.91 µM (active)

Question: What about the Potency [6] of the same compound?
Answer: 7.94 µM (active)

Question: What about the Potency [7] of the same compound?
Answer: 8.91 µM (active)

Question: And the Potency [8]?
Answer: 8.91 µM (active)

Question: What about the Potency [9] of the same compound?
Answer: 11.2 µM (active)

Question: What about the Potency [10] of the same compound?
Answer: 10 µM (active)

Question: And the Potency [11]?
Answer: 12.6 µM (active)

Question: What about the Potency [12] of the same compound?
Answer: inactive

Question: And the Potency [13]?
Answer: 10 µM (active)

Question: And the Potency [14]?
Answer: 2.51 µM (active)

Question: What about the Potency [15] of the same compound?
Answer: 7.08 µM (active)

Question: And the Potency [16]?
Answer: 11.2 µM (active)

Question: What about the Potency [17] of the same compound?
Answer: 11.2 µM (active)

Question: What about the Potency [18] of the same compound?
Answer: inactive

Question: And the Potency [19]?
Answer: 10 µM (active)

Question: And the Potency [20]?
Answer: 7.94 µM (active)

Question: `C[C@H](CCC(=O)O)[C@H]1CC[C@@H]2[C@H]3[C@@H](C[C@@H](O)[C@]21C)[C@]1(C)CC[C@H](O)C[C@@H]1C[C@@H]3O` was tested. Which Potency [1] did it give?
Answer: inactive

Question: What about the Potency [2] of the same compound?
Answer: inactive

Question: And the Potency [3]?
Answer: inactive

Question: What about the Potency [4] of the same compound?
Answer: inactive

Question: What about the Potency [5] of the same compound?
Answer: inactive

Question: What about the Potency [6] of the same compound?
Answer: inactive

Question: And the Potency [7]?
Answer: inactive

Question: What about the Potency [8] of the same compound?
Answer: inactive

Question: And the Potency [9]?
Answer: inactive

Question: And the Potency [10]?
Answer: inactive

Question: What about the Potency [11] of the same compound?
Answer: inactive

Question: What about the Potency [12] of the same compound?
Answer: inactive

Question: And the Potency [13]?
Answer: inactive

Question: What about the Potency [14] of the same compound?
Answer: inactive

Question: And the Potency [15]?
Answer: inactive

Question: And the Potency [16]?
Answer: inactive

Question: And the Potency [17]?
Answer: inactive

Question: And the Potency [18]?
Answer: inactive

Question: What about the Potency [19] of the same compound?
Answer: inactive

Question: What about the Potency [20] of the same compound?
Answer: inactive

Question: `O=C(O)[C@@H](O)[C@@H](O)[C@H](O)C(=O)CO` was tested. Which Potency [1] did it give?
Answer: inactive

Question: What about the Potency [2] of the same compound?
Answer: inactive

Question: And the Potency [3]?
Answer: inactive

Question: And the Potency [4]?
Answer: inactive

Question: And the Potency [5]?
Answer: inactive

Question: And the Potency [6]?
Answer: inactive

Question: What about the Potency [7] of the same compound?
Answer: inactive

Question: What about the Potency [8] of the same compound?
Answer: inactive

Question: And the Potency [9]?
Answer: inactive

Question: What about the Potency [10] of the same compound?
Answer: inactive

Question: And the Potency [11]?
Answer: inactive

Question: What about the Potency [12] of the same compound?
Answer: inactive

Question: And the Potency [13]?
Answer: inactive

Question: And the Potency [14]?
Answer: inactive

Question: And the Potency [15]?
Answer: inactive

Question: And the Potency [16]?
Answer: inactive

Question: And the Potency [17]?
Answer: inactive

Question: What about the Potency [18] of the same compound?
Answer: inactive

Question: And the Potency [19]?
Answer: inactive

Question: And the Potency [20]?
Answer: inactive

Question: How did the Potency [1] turn out when `Cc1onc(-c2c(F)cccc2Cl)c1C(=O)N[C@@H]1C(=O)N2[C@H]1SC(C)(C)[C@H]2C(=O)O` was run?
Answer: inactive

Question: What about the Potency [2] of the same compound?
Answer: inactive

Question: What about the Potency [3] of the same compound?
Answer: inactive

Question: And the Potency [4]?
Answer: inactive

Question: What about the Potency [5] of the same compound?
Answer: inactive

Question: What about the Potency [6] of the same compound?
Answer: inactive

Question: What about the Potency [7] of the same compound?
Answer: inactive

Question: What about the Potency [8] of the same compound?
Answer: inactive

Question: And the Potency [9]?
Answer: inactive

Question: What about the Potency [10] of the same compound?
Answer: inactive

Question: And the Potency [11]?
Answer: inactive

Question: What about the Potency [12] of the same compound?
Answer: inactive

Question: And the Potency [13]?
Answer: inactive

Question: And the Potency [14]?
Answer: inactive

Question: What about the Potency [15] of the same compound?
Answer: inactive

Question: What about the Potency [16] of the same compound?
Answer: inactive

Question: And the Potency [17]?
Answer: inactive

Question: And the Potency [18]?
Answer: inactive

Question: What about the Potency [19] of the same compound?
Answer: inactive

Question: And the Potency [20]?
Answer: inactive

Question: With `CC1(C)S[C@@H]2[C@H](NC(=O)Cc3ccccc3)C(=O)N2[C@@H]1C(=O)O` as the compound, how does the Potency [1] read?
Answer: inactive

Question: What about the Potency [2] of the same compound?
Answer: inactive

Question: What about the Potency [3] of the same compound?
Answer: inactive

Question: And the Potency [4]?
Answer: inactive

Question: And the Potency [5]?
Answer: inactive

Question: And the Potency [6]?
Answer: inactive

Question: And the Potency [7]?
Answer: inactive

Question: What about the Potency [8] of the same compound?
Answer: inactive

Question: And the Potency [9]?
Answer: inactive

Question: And the Potency [10]?
Answer: inactive

Question: And the Potency [11]?
Answer: inactive

Question: What about the Potency [12] of the same compound?
Answer: inactive

Question: And the Potency [13]?
Answer: inactive

Question: What about the Potency [14] of the same compound?
Answer: inactive

Question: What about the Potency [15] of the same compound?
Answer: inactive

Question: What about the Potency [16] of the same compound?
Answer: inactive

Question: What about the Potency [17] of the same compound?
Answer: inactive

Question: What about the Potency [18] of the same compound?
Answer: inactive

Question: What about the Potency [19] of the same compound?
Answer: inactive

Question: What about the Potency [20] of the same compound?
Answer: inactive

Reference: PubChem BioAssay (NCATS)
